Source: PubChem
A selection: hits, their analogues and other compounds. The true share with any hit is near 6.6%.
KB-3-1 tox – kills parental KB-3-1 adenocarcinoma cells; KB-3-1 viability, CellTiter-Glo ATP luminescence, 72 h; Potency, µM (titrated, usually from 46.1 µM), hits mostly cytotoxic; 400,000 tested, 1.4% active; AID 1347075; also: nearly all actives have a fitted effect of over 60% in size
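Parental KB-3-1 adenocarcinoma cells in phenol-red-free DMEM with 10% FBS were pin-treated with compounds at several concentrations, incubated 72 h at 37 °C, and viability read by CellTiter-Glo luminescence; concentration-effect curves were fitted after normalization.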
KB-V1 cytotox – kills drug-selected multidrug resistant KB-V1 cells | KB-V1 MDR cells viability, CellTiter-Glo, 72 h | Potency, µM (doses to about 46.1 µM), actives largely listed as cytotoxic | 400,000 tested, 3.4% active; also: nearly all actives have a fitted effect of over 60% in size
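KB-V1 MDR subline cells in DMEM (phenol-red free, 10% FBS) exposed to compounds in qHTS concentration series for 72 h at 37 degrees C. Viability read by CellTiter-Glo luminescence; concentration-effect curves fitted after normalization and correction.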
RGS4 inh – human RGS4 inhibition | P49798 | Transcreener GDP fluorescence polarization, RGS4-accelerated GTP hydrolysis | Potency, µM (top dose mostly 114 µM), actives largely listed as inhibitors | 390,000 tested, 0.039% active | AID 504845; also: nearly all actives have a fitted effect of over 75% in size
Target sequence (P49798 whole entry, looked up): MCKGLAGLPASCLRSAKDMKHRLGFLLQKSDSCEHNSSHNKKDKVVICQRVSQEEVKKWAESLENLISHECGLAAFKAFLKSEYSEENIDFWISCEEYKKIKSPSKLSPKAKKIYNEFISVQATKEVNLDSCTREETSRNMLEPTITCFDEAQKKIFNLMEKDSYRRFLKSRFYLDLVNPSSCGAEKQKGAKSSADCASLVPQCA
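MLSMR compounds (23 nl, pin-transferred) preincubated 10 min at room temperature with a 500nM (2x) first reagent, then RGS4 at 900nM (2x) plus Transcreener GDP mix added; fluorescence polarization (620/688 nm) read before and after 90 min at 30 °C.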
PTAP TSG101 blk – blocks PTAP/TSG101 interaction to inhibit HIV-1 budding; Fluorescence polarization, FITC-PTAP peptide / Tsg101 binding; Potency, µM (top dose mostly 115 µM), usual class: inhibitors; Q99816; AID 493005; 340,000 tested, under 10 active; active = well fitted inhibition curve with a large enough effect in the main read-out, with a control signal flat, not every such curve was filed as active; inconclusive = small, poorly fitted or top-dose-only effect, or effect the other way, or a change in a side signal; inactive = no such curve, though single readings can be large or run the other way
Target sequence (Q99816 whole entry, looked up): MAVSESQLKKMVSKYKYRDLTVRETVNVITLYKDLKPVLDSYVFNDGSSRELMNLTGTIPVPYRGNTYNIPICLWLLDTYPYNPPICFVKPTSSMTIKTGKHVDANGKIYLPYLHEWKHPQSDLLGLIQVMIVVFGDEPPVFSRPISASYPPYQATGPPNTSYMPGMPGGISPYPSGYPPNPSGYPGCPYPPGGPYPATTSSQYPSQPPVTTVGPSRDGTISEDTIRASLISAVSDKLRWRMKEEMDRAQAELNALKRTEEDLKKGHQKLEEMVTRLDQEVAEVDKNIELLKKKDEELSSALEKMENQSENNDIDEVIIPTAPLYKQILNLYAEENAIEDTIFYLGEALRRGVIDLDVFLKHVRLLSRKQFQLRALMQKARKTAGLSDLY
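Compounds were pin-transferred onto Tsg101 binding domain (10 uM final) in HEPES pH 7.5 buffer, then FITC-PTAP peptide was added at 50 nM final. After 20 min at RT, polarization reported peptide displacement across a qHTS concentration series.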
MCF10A rerep – inducers of DNA re-replication in MCF 10A breast cells; AID 624296; MCF 10A DNA re-replication, Hoechst nuclear intensity, 48 h; Potency, µM (doses to about 46.1 µM), usual class: activators; 350,000 tested, 2.9% active; also: nearly all actives have a fitted effect of over 50% in size
SW480 rereplic – inducers of DNA re-replication in SW480 colon cancer cells. SW480 DNA re-replication, Hoechst DNA content imaging, 48 h. Potency, µM (doses to about 46.1 µM), usual class: activators. 340,000 tested, 1.8% active; also: nearly all actives have a fitted effect of over 55% in size
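SW480 cells exposed to compounds for 48 hr at 37 C, 5% CO2, then Hoechst-stained 40 min. Nuclear DNA content imaged by fluorescence scanning (405 nm excitation, 500-530 nm emission); re-replication scored as increased high-intensity nuclei.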
A number is an active result; 0 = inactive; ? = inconclusive; - = no result shown; ! = a repeat was not active; [ ] = remark or other dose. Unless noted, calls follow the shape of the dose curve; as a rule, active = well fitted curve in the direction sought with a large enough effect; inconclusive = small, poorly fitted or top-dose-only effect, or another doubt; inactive = no such curve, though single readings can be large; an effect the other way counts as inactive or inconclusive.

SMILES | KB-3-1 tox | KB-V1 cytotox | RGS4 inh | PTAP TSG101 blk | MCF10A rerep | SW480 rereplic
COC(=O)c1ccc(CN2CCc3ccc(NC(=O)c4ccncc4)cc3C2)cc1 | ? | 13µM | 0 | 0 | ? | 0
CC(=O)c1ccc(NC(=O)c2nn(C)c3c2COc2ccccc2-3)cc1 | - | - | 0 | - | - | -
Cc1cc(=O)[nH]c(SCC(=O)C23CC4CC(CC(C4)C2)C3)c1C#N | ? | 6.5µM | 0 | 0 | ? | ?
O=S(=O)(c1ccc2ccccc2c1)N1CCN(c2nc(-c3ccccc3)nc3ccccc23)CC1 | ? | 0 | 0 | - | - | -
Cc1ccc(Nc2c3c(nc4nncn24)CCC3)c(C)c1 | - | - | 0 | - | - | -
Cc1ccc(Cl)c(OCCCCN(C)Cc2ccccc2)c1 | 0 | 21µM | 0 | 0 | 0 | 0
CC(Oc1ccccc1)C(=O)Nc1nc(-c2ccccn2)cs1 (configuration not stated) | ? | 0 | 0 | 0 | ? | 0
O=S(=O)(c1ccc2oc3ccccc3c2c1)N1CCCC1 | 0 | 0 | 0[11.4 µM] | 0 | 0 | 0
Cc1cnc(C)c(Nc2nc(C(N)Cc3ccc(Cl)cc3)cs2)n1 (configuration not stated) | ? | 20.6µM | - | - | - | -
Cc1ccc(Cl)cc1NC(=O)c1oc2c(c1C)-c1[nH]ncc1CC2 | - | - | 0 | - | - | -
COc1ccc(COc2cc(-c3cccc(OC)c3)nc3ccc(NC(=O)c4ccc(Cl)cc4)cc23)cc1 | ? | 0 | 0 | 0 | 25.9µM | 23.1µM
CCOC(=O)C1CCN(C(=O)c2cc3c(C)cc(C)cc3[nH]2)CC1 | 0 | ? | 0 | 0 | 0 | 0
COc1cccc2c1C(=O)c1c(O)c3c(c(O)c1C2=O)C[C@@](O)(C(C)=O)C[C@@H]3O[C@H]1C[C@H](N)[C@H](O)[C@H](C)O1 | 0.013µM | ? | ? | ? | 0 | 0
Cc1ccc(C2C(C(=O)c3cc4ccccc4o3)=C(O)C(=O)N2CCN2CCOCC2)cc1 (configuration not stated) | 0 | 0 | 0 | 0 | 20.6µM | 0
Cn1nccc1C(=O)Nc1sc2c(c1C#N)CCCC2 | 0 | 0 | 0 | 0 | 0 | 0
CCCCc1c(-c2ccccc2OC)ncn1C1CCCC1 | 18µM | 13µM | - | - | - | -
CCOC(=O)c1cc(C)sc1NC(=O)C(c1ccccc1)c1ccccc1 | 0 | 0 | 0 | 0 | 26µM | 0
CN(C)c1ccc(CN(Cc2ccco2)C(=O)COc2ccc(F)cc2)cc1 | - | - | 0 | - | - | -
O=C(O)c1ccccc1-c1c2ccc(=O)cc-2oc2cc(O)ccc12 | - | - | - | - | 0 | 0
NNC(=O)c1cc2sccc2s1 | ? | ? | 0 | 0 | 3.7µM | 13µM
CCn1c(SCC(=O)N/N=C/C=C/c2ccco2)nc2ccccc21 | 0 | 0 | ? | 0 | 21µM | 16µM
COC(=O)c1ccc(NC(=S)N(Cc2cccnc2)Cc2ccco2)cc1 | 0 | 0 | 0 | 0 | 0 | 0
O=C(Nc1ccncc1)c1ccc2ccccc2c1 | 0 | 16.4µM | 0 | 0 | 0 | 0
COc1ccc(O)c(C(=O)CC(=O)c2ccc(F)cc2)c1 | ? | 2.91µM | 0 | 0 | 0 | 0
CCOc1ccc(C(=O)NCCn2cc(SCC(=O)NCCc3ccc(OC)c(OC)c3)c3ccccc32)cc1 | 0 | 0 | 0 | - | - | -
SMILES | KB-3-1 tox | KB-V1 cytotox | RGS4 inh | PTAP TSG101 blk | MCF10A rerep | SW480 rereplic
CN1CCc2c(sc(NC(=O)c3cc(Cl)sc3Cl)c2C(N)=O)C1 | 0 | 0 | ? | 0 | 23µM | ?
CC1CCCCC1NS(=O)(=O)c1ccc(S(=O)(=O)NCc2ccncc2)cc1 (configuration not stated) | 0 | 16µM | 0 | 0 | 0 | 0
COc1ccccc1-c1cc(C(F)(F)F)nc(S(=O)(=O)CCCC(=O)Nc2cc(C)on2)n1 | ? | ? | 0 | 0 | 20.6µM | 16.4µM
CCCSCCCNC(=O)C1CCN(c2nc3ccccc3nc2C(F)(F)F)CC1 | 0 | 0 | 0 | - | - | -
CCOC(=O)c1cnc2ccc(OCC)cc2c1N1CCN(c2ccccc2OC)CC1 | ? | ? | 0[11.4 µM] | 0 | 18µM | 0
O=c1c2cnn(-c3ccc(Cl)cc3)c2ncn1Cc1ccc(Cl)cc1Cl | - | - | 0 | - | - | -
Cc1noc(C)c1CSc1nc2ccccc2c(=O)n1-c1ccccc1 | 5.8µM | 5.8µM | 0 | 0 | 7.31µM | 13µM
Clc1ccc(Nc2nc(NCc3ccco3)nc3nccnc23)cc1 | ? | ? | 0 | - | - | -
C[C@@H]1C[C@H]2[C@@H]3CCC4=CC(=O)C=C[C@]4(C)[C@@]3(F)C(O)C[C@]2(C)[C@@]1(O)C(=O)CO (some centres not stated) | 0 | 0 | 0 | - | - | -
Cc1csc(NC(=O)CSc2nc(C(C)C)nc3ccccc23)n1 | ? | 15µM | 0 | 0 | 18µM | 0
CCOC(=O)C1CCCN(C(=O)CN2C(=O)c3ccccc3C2=O)C1 (configuration not stated) | 0 | 0 | 0 | 0 | 0 | 0
O=[N+]([O-])c1ccc(-c2ccc(/C=N/Nc3nc(NCc4ccccc4)nc(N4CCOCC4)n3)o2)cc1 | 0 | 0 | 0 | 0 | 7.3µM | 9.2µM
CCCCCCSc1ccc([C@@H]2[C@H]3C(=O)N(C)C(=O)[C@H]3[C@]3(C(=O)OC)CCCCN23)cc1OC | 0 | 0 | 0 | 0 | 15µM | 0
N#CC(=Cc1ccnc2ccccc12)c1ccccc1 | 0 | ? | - | - | - | -
